An excerpt weighted towards active compounds, which were near 3% of everything screened.
SENP8 block-1: SENP8 (human) protease inhibition; hit rate 0.64% among 360,000; recombinant SENP8, Nedd8 substrate fluorescence; AID 602440; inhibition, % at 20 µM; Q96LD8; in the data active = inhibition mostly above about 40%, no sharp cut-off; inactive = mostly below about 27%
Target sequence (Q96LD8 whole entry, looked up): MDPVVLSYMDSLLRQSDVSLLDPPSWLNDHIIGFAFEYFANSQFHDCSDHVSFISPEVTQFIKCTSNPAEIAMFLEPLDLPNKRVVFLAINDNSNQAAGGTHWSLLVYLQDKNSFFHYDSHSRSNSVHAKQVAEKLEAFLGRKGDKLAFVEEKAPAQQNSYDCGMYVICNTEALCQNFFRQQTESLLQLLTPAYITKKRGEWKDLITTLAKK
C8 TRAIL sens: sensitizes caspase-8 expressing cells to TRAIL; hit rate 1% among 360,000; AID 624354; inhibition (viability loss, TRAIL sensitization), % at 10 µM; NB7+C8 cells + TRAIL, ATPlite viability luminescence;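 active = compounds causing at least 50% loss of cell viability in the single-dose screen, relative to plate controls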
PPC-1+TRAIL kill: PPC-1 cancer cell killing with TRAIL present | AID 1443 | cell killing (% activity), % at 4 µM or 5 µM | PPC-1 cells + TRAIL, ATPLite viability luminescence | hit rate 0.41% among 220,000;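 active = cell killing above 50% in the first pass at 4 µM, then a duplicate retest at 5 µM averaging 50% or more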
SENP7 block: inhibitors of human SENP7 protease; Q9BQF6; recombinant SENP7, Z-RLRGG-aminoluciferin luminescence, 40 min; inhibition, % at 5 µM; hit rate 1.5% among 330,000;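 active = inhibition above about 50% at the single test dose, limit read from the data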
Target sequence (Q9BQF6 706-1050 limits assumed): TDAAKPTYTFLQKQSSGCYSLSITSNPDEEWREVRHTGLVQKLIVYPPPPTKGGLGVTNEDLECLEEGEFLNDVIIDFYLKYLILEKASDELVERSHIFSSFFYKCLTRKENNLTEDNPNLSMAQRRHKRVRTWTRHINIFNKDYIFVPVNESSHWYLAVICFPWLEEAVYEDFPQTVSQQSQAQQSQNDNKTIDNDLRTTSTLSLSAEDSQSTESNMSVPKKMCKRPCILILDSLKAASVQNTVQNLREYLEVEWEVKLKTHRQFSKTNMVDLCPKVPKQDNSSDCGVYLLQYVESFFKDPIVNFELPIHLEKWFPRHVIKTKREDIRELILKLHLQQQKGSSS
SENP8 block-2: SENP8 protease inhibition. purified SENP8, Z-RLRGG-aminoluciferin cleavage, luminescence. hit rate 1.2% among 330,000. Q96LD8. inhibition, % at 10 µM. AID 2540; in the data active = inhibition above about 50%
SENP6 inh: inhibitors of human SENP6 protease. Q9GZR1. Recombinant SENP6 catalytic domain, aminoluciferin luminescence. inhibition, % at 10 µM. hit rate 1.8% among 330,000. AID 2599;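 active = inhibition above about 50% at the single tested dose, limit read from the data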
SENP8 conf: confirmation of human SENP8 protease inhibitors. inhibition, % at 12.5 µM. Recombinant SENP8, Z-RLRGG-aminoluciferin luminescence, 60 min. hit rate 40% among 6,200. shares compounds with SENP7 block;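 active = mean inhibition across replicates above about 50%, limit read from the data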
SENP6 confirm: confirmation of human SENP6 protease inhibitors. AID 488915. recombinant SENP6, Z-RLRGG-aminoluciferin luminescence. inhibition, % at 12.5 µM. hit rate 58% among 6,200. shares compounds with SENP7 block
SENP7 conf: confirmation of human SENP7 protease inhibitors; recombinant SENP7, Z-RLRGG-aminoluciferin luminescence, 40 min; hit rate 69% among 6,200; AID 488917; shares compounds with SENP7 block; inhibition, % at 12.5 µM
Casp3 select: selectivity test for SENP inhibitors: human caspase-3 inhibition | shares compounds with SENP7 block | purified caspase-3, Z-DEVD-aminoluciferin luminescence, 60 min | inhibition, % at 12.5 µM | hit rate 60% among 6,200 | AID 488918;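 active = mean inhibition above about 50%, limit read from the data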
Luc interf: counter-screen for SENP inhibitors: luminescence interference. shares compounds with SENP7 block. Pre-incubated SENP8/Z-RLRGG-aminoluciferin, luciferase luminescence interference. inhibition, % at 12.5 µM. hit rate 39% among 6,200. AID 488919;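 active = mean inhibition above about 50% when retested at one dose, limit read from the data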
Large screens that a line does not name were inactive (follow-up assays come after a bar, where shown).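 Rule for the calls, unless noted: active = mean inhibition above about 50% in the one-dose retest (limit read from the data); inactive = the rest.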

Cc1cccnc1Nc1nc(-c2ccc(O)cc2O)cs1	SENP8 block-2 56, SENP6 inh 69 | SENP8 conf 81 | SENP6 confirm 81 | SENP7 conf 92 | Casp3 select inactive | Luc interf inactive
O=C(Nc1ccccc1C(=O)N/N=C/c1ccc(O)cc1)c1ccccc1	C8 TRAIL sens 79, SENP7 block 61, SENP6 inh 65 | SENP8 conf inactive | SENP6 confirm inactive | SENP7 conf 81 | Casp3 select 86 | Luc interf 64
Cn1c(-c2c(N)n(CCc3ccccc3)c3nc4ccccc4nc23)nc2ccccc21	none
Oc1cccc(/C=N/N2CCCCC2)c1O	none (no result: PPC-1+TRAIL kill)
O=S(=O)(NC1CCCCC1NCc1ccco1)c1ccc(Cl)cc1 (stereo not given)	SENP7 block 92 | SENP8 conf inactive | SENP6 confirm inactive | SENP7 conf inactive | Casp3 select inactive | Luc interf inactive
O=C(Cc1ccccc1)c1ccc2c(c1)OCCO2	SENP7 block 69.0, SENP8 block-2 71.1, SENP6 inh 73.4 | SENP8 conf 69.5 | SENP6 confirm 65.2 | SENP7 conf 91.4 | Casp3 select 78.2 | Luc interf 75.5
O=[N+]([O-])c1cccc(/C=C/c2nc[nH]c2[N+](=O)[O-])c1	SENP8 block-2 57, SENP6 inh 70 | SENP8 conf inactive | SENP6 confirm inactive | SENP7 conf inactive | Casp3 select inactive | Luc interf inactive
O=C1/C(=C/c2cccs2)COc2ccccc21	SENP7 block 83.2, SENP8 block-2 80.9, SENP6 inh 97.7 | SENP8 conf 85.9 | SENP6 confirm 91.8 | SENP7 conf 90.3 | Casp3 select 68.8 | Luc interf 94.0
N#C/C(=C(/O)c1ccc([N+](=O)[O-])s1)c1nc2ccccc2[nH]1	C8 TRAIL sens 44.2, SENP7 block 52.0 | SENP8 conf inactive | SENP6 confirm inactive | SENP7 conf inactive | Casp3 select inactive | Luc interf inactive
COc1ccc(OCc2cccc(C(=O)O)c2)cc1	C8 TRAIL sens 61.9, SENP7 block 99.5, SENP8 block-2 96.5, SENP6 inh 97.6 | SENP8 conf 99.9 | SENP6 confirm 100.9 | SENP7 conf 103.3 | Casp3 select 99.3 | Luc interf 99.2
O=C1CC(c2cccc(O)c2)Oc2ccccc21 (stereo not given)	none (no result: PPC-1+TRAIL kill)
N/C(=N\OC(=O)c1ccc2c(c1)OCO2)c1ccncc1	C8 TRAIL sens 60.1, SENP7 block 60.5, SENP6 inh 68.1 | SENP8 conf 53.0 | SENP6 confirm inactive | SENP7 conf 76.0 | Casp3 select 82.3 | Luc interf 59.5
COc1cccc(/C=C/C(=O)c2c(O)cc(C)oc2=O)c1O	none
COc1cc2cc(NC(C)=O)cc(NCc3ccccc3)c2cc1OC	SENP8 block-2 70, SENP6 inh 75 (no result: PPC-1+TRAIL kill) | SENP8 conf inactive | SENP6 confirm inactive | SENP7 conf inactive | Casp3 select inactive | Luc interf inactive
O=C1NC[C@H](CCCCN2C[C@H](Cc3ccc(O)cc3)N(CCc3ccc(O)cc3)C(=O)C2=O)N(CCc2ccccc2)C1=O	none (no result: PPC-1+TRAIL kill, SENP7 block, SENP8 block-2, SENP6 inh)
Cc1ccc(-c2nnc(-c3ccccc3)o2)cc1Br	SENP7 block 75, SENP6 inh 59 (no result: PPC-1+TRAIL kill) | SENP8 conf inactive | SENP6 confirm inactive | SENP7 conf inactive | Casp3 select inactive | Luc interf inactive
CN[C@H](C)C(=O)NC[C@H]1O[C@@H](n2cc(C)c(=O)[nH]c2=O)C[C@@H]1O	none (no result: PPC-1+TRAIL kill, SENP7 block, SENP8 block-2, SENP6 inh)
O=C1C=C(OCCF)CC(c2ccc(Br)cc2)O1 (stereo not given)	none (no result: PPC-1+TRAIL kill, SENP7 block, SENP8 block-2, SENP6 inh)
N=C(N)c1ccc(/C=C/c2ccc(C(=N)N)cc2O)cc1	none
COc1cc(/C=N/Nc2ccc(C(=O)O)cc2)cc(OC)c1OC	SENP7 block 71, SENP8 block-2 74, SENP6 inh 88 | SENP8 conf 88 | SENP6 confirm 86 | SENP7 conf 98 | Casp3 select 81 | Luc interf inactive
COc1ccc(/C(N)=N/OC(=O)C2CCCCC2)cc1OC	none (no result: PPC-1+TRAIL kill)
N#Cc1c(N)n(CCNC(=O)c2ccc(Cl)cc2)c2nc3ccccc3nc12	SENP6 inh 69.8 | SENP8 conf inactive | SENP6 confirm inactive | SENP7 conf inactive | Casp3 select inactive | Luc interf inactive
CC1CCN(c2ccc(-c3cccs3)nn2)CC1	C8 TRAIL sens 97, SENP7 block 96, SENP8 block-2 94, SENP6 inh 99 (no result: PPC-1+TRAIL kill) | SENP8 conf 64 | SENP6 confirm 96 | SENP7 conf 102 | Casp3 select 94 | Luc interf inactive
Cn1c(Nc2ccccc2)nc2ccccc21	none (no result: PPC-1+TRAIL kill)
CC1CCCN(CCCNC(=O)c2coc3nc4ccccc4nc23)C1 (stereo not given)	SENP7 block 51, SENP8 block-2 59, SENP6 inh 81 | SENP8 conf 73 | SENP6 confirm 66 | SENP7 conf 86 | Casp3 select 89 | Luc interf 75
Cc1ccc(SCC(=O)OCC(=O)N(CCC#N)c2ccccc2)cc1C	none (no result: PPC-1+TRAIL kill)
Cc1ccc(/C(N)=N/OC(=O)c2ccc3c(c2)OCO3)cc1	SENP8 block-2 59.9, SENP6 inh 71.4 | SENP8 conf inactive | SENP6 confirm inactive | SENP7 conf 87.0 | Casp3 select 80.7 | Luc interf inactive
Cc1cccc(C(=O)Nc2ccc3ccccc3c2)c1	SENP7 block 74.9, SENP8 block-2 73.4, SENP6 inh 83.0 (no result: PPC-1+TRAIL kill) | SENP8 conf 74.0 | SENP6 confirm 75.9 | SENP7 conf 93.9 | Casp3 select 57.9 | Luc interf inactive
C/C(=N\NC(=O)c1ccccc1O)c1ccc(NC(=O)c2ccccc2)cc1	none (no result: PPC-1+TRAIL kill)
CC(=O)Oc1ccc(-c2csc(Nc3cccc(C)n3)n2)cc1	SENP7 block 87.1, SENP8 block-2 87.1, SENP6 inh 72.8 (no result: PPC-1+TRAIL kill) | SENP8 conf inactive | SENP6 confirm inactive | SENP7 conf 55.3 | Casp3 select 70.2 | Luc interf inactive
CC(C)=C(NC(=O)c1ccccc1Cl)C(=O)NCCc1nc2ccccc2[nH]1	none (no result: PPC-1+TRAIL kill, SENP7 block, SENP8 block-2, SENP6 inh)
CC(=O)Nc1ccc(C(=O)OCC(=O)c2cccc([N+](=O)[O-])c2)cc1	none
CC(C)CC1C(=O)N(Cc2cn(CC3CCCCC3)nn2)CCS(=O)(=O)N1Cc1ccc(-c2cccc(C#N)c2)cc1 (stereo not given)	none (no result: PPC-1+TRAIL kill, SENP7 block, SENP8 block-2, SENP6 inh)
C=CCSc1nc(-c2ccc(OC)cc2)c(C#N)c(=O)n1CC=C	none (no result: SENP7 block, SENP8 block-2, SENP6 inh)
CCCC(=O)Nc1cccc(-c2nc3cc(C)c(C)cc3o2)c1	SENP7 block 90.7 | SENP8 conf inactive | SENP6 confirm inactive | SENP7 conf inactive | Casp3 select inactive | Luc interf 53.8
Cc1cc(C)c(C#N)c(N2CCN(c3ccccc3F)CC2)n1	none (no result: PPC-1+TRAIL kill)
CN(C)CCCN(C(=O)c1ccc2c(c1)OCCO2)c1nc2cc3c(cc2s1)OCO3	none (no result: PPC-1+TRAIL kill)

Screening results (PubChem BioAssay)
